From PubChem BioAssay
Activity calls are given as the source filed them.

Legend:
[1] = E. coli DRC41 culture turbidity changes, primary screen, E. coli filamentation inducer project, strain DRC41, OD650, 48 h (AID 1152);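 note: E. coli MC1000 strain DRC41 lacking acrAB efflux pump and sulA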; details: E. coli DRC41 (acrAB sulA), higher = more signal, called active from +8 up or from −8 down
[2] = small-molecule binders of probe aLefty1, primary screen, biochemical, small-molecule microarray, 635/667 nm fluorescence (AID 1153); details: higher = more signal;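 note: score merges spot fluorescence with signal-to-noise ratio from the scanned slide images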
[3] = PSAC antagonists in infected red cells, primary screen, cell-based, P. falciparum Indochina, OD700, 1 h (AID 1154); details: P. falciparum Indochina infected RBC osmotic lysis, higher = more signal, called active from +8 up or from −8 down
[4] = PSAC antagonists in infected red cells, primary screen, cell-based, P. falciparum Indochina, OD700, 2 h (AID 1155);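 note: lysis reports solute entry through the parasite surface anion channel PSAC; channel blockers reduce lysis of infected cells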; details: P. falciparum Indochina infected erythrocytes, osmotic lysis OD700; higher = more signal, called active from +8 up or from −8 down
[5] = osmotic lysis modulators in infected erythrocytes, primary screen, PSAC antagonist project, cell-based, P. falciparum Indochina, OD700, 3 h (AID 1156); details: higher = more signal, called active from +8 up or from −8 down
[6] = PSAC antagonists in infected red cells, primary screen, cell-based, P. falciparum Indochina, OD700, 18 h (AID 1157); details: P. falciparum Indochina infected erythrocytes, osmotic lysis OD700, 18 h; higher = more signal, called active from +8 up or from −8 down
[7] = modulators of S6 phosphorylation in cells, primary screen, cell-based, A549, cytoblot, luminescence, serum-stimulated (AID 1158); details: A549 phospho-S6 cytoblot, 5 h, higher = more signal;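 note: serum-stimulated A549 lung adenocarcinoma cells; signal is phosphorylated S6 detected by cytoblot immunostaining with HRP secondary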
[8] = target: NADPH oxidase 2 (Homo sapiens) (UniProt P04839); experiment: NOX2-dependent H2O2 signal modulators, primary screen, NOX inhibitor project, cell-based, HEK293-NOX2, PMA-stimulated, Amplex Red fluorescence (AID 1159); details: 45 min, higher = more signal, called active from +8 up or from −8 down; note: test concentration not given here
[9] = target: NADPH oxidase 4 (Homo sapiens) (UniProt Q9NPH5); experiment: NOX4-dependent H2O2 signal modulators, primary screen, NOX inhibitor project, cell-based, HEK293-NOX4, tetracycline-induced, Amplex Red fluorescence (AID 1160); details: 45 min, higher = more signal, called active from +8 up or from −8 down
[10] = target: NADPH oxidase 5 (Homo sapiens) (UniProt Q96PH1); experiment: NOX5-dependent H2O2 signal modulators, primary screen, NOX inhibitor project, cell-based, HEK293-NOX5, Amplex Red fluorescence (AID 1161); details: HEK293-NOX5, ionomycin, 45 min, higher = more signal
Sequence of NADPH oxidase 5 (Homo sapiens) (Q96PH1 whole entry, looked up): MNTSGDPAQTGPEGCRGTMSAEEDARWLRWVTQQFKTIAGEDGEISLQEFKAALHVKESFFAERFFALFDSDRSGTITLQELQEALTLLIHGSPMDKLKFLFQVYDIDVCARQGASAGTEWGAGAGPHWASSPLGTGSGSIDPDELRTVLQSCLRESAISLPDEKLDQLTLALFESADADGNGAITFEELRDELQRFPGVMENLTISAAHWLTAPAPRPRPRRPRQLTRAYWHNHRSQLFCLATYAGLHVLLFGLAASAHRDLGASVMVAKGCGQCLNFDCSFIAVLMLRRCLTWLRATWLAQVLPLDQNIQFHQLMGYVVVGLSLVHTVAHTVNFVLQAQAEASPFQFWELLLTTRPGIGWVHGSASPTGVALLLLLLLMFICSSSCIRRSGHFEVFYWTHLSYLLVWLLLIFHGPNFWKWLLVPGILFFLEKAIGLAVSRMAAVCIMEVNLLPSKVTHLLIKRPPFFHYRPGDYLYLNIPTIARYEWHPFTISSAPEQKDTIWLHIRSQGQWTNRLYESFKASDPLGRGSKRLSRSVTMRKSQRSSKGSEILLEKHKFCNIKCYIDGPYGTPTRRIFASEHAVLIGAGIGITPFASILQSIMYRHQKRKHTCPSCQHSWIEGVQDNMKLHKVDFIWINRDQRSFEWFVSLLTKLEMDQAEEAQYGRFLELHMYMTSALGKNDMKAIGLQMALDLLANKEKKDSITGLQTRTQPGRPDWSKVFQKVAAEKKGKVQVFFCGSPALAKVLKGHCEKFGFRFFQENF

Sequence of NADPH oxidase 4 (Homo sapiens) (Q9NPH5 whole entry, looked up): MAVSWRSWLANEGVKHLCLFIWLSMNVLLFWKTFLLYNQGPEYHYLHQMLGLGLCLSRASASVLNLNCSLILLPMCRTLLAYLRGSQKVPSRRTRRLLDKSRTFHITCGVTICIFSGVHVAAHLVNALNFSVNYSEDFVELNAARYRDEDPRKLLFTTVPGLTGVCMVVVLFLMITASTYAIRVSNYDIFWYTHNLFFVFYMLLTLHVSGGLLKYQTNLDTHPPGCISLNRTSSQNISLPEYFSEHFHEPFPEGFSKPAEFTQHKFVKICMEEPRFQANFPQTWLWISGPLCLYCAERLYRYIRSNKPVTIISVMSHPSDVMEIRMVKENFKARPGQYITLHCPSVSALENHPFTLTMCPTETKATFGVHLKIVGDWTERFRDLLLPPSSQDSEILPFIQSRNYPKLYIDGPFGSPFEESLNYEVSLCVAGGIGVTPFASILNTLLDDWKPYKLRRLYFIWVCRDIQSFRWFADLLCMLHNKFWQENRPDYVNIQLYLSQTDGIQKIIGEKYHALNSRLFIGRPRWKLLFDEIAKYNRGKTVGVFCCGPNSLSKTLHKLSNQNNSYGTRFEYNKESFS
Sequence of NADPH oxidase 2 (Homo sapiens) (P04839 whole entry, looked up): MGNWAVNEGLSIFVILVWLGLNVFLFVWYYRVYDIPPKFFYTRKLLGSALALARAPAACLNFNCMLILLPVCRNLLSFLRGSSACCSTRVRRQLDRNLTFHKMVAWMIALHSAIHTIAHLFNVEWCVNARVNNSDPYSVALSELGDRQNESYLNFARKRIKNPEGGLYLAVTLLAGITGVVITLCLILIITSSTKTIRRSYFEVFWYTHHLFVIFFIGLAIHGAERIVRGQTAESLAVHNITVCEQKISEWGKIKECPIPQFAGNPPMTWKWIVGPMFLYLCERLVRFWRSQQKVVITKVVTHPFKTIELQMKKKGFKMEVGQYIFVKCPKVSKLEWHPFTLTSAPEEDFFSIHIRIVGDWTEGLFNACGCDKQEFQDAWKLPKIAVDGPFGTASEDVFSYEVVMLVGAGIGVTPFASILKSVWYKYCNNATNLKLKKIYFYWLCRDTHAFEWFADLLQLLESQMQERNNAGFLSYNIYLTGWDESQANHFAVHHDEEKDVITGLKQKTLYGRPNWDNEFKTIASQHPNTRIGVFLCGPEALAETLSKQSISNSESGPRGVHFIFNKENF

SMILES	z-score [1]	composite z-score [2]	z-score [3]	z-score [4]	z-score [5]	z-score [6]	z-score [7]	z-score [8]	z-score [9]	z-score [10]
C=CCC(OC(C)=O)[C@@H]1[C@@H](N(Cc2ccc(-c3ccccc3)cc2)C(=O)c2cccc3ccccc23)c2cc(OCCCO)ccc2N1C(=O)Cc1ccc(OC)cc1 (stereo not given in full)	-1.17 (inactive)	0.568	0.53 (inactive)	0.525 (inactive)	0.375 (inactive)	0.211 (inactive)	-0.0451	-0.248 (inactive)	-0.0822 (inactive)	-2.28
CC(=O)NCCCC[C@@H]1NC(=O)[C@H]2C[C@@H](C(=O)NCCCCCCNC(=O)CS)[C@@H](c3cccc(OCCO)c3)N2C1=O	-0.337 (inactive)	-0.101	3.07 (inactive)	0.858 (inactive)	1.18 (inactive)	0.448 (inactive)	-0.754	1.6 (inactive)	-0.667 (inactive)	0.443
CCCCCC1=C2CNC(Cc3ccccc3)(C(=O)OC)C=C2C(C)C1=O (stereo not given)	-1.76 (inactive)	0.568	2.16 (inactive)	-0.21 (inactive)	1.04 (inactive)	0.422 (inactive)	-0.275	-0.733 (inactive)	-3.5 (inactive)	-3
Cc1ccc(S[C@]2(C(=O)NCCCN(C)C)CC(=O)N(C3Cc4ccccc4C3)[C@@H]2c2ccc(CO)cc2I)cc1	-0.759 (inactive)	-0.0882	4.32 (inactive)	0.903 (inactive)	0.925 (inactive)	0.352 (inactive)	-0.0249	0.914 (inactive)	-1.12 (inactive)	2.56
Cc1ccc(S[C@]2(C(=O)NC(C)C)CC(=O)N(C3CCCCC3)[C@@H]2c2ccc(CO)cc2I)cc1	0.497 (inactive)	-0.0564	6.28 (inactive)	1.47 (inactive)	1.18 (inactive)	0.916 (inactive)	-0.052	0.877 (inactive)	0.292 (inactive)	1.89
COc1ccc([Si](C)(C)[C@H]2[C@H](CC(=O)N3CCC[C@H]3CO)O[C@@]3(C(=O)N(Cc4ccc(N5CCCCC5=O)cc4)c4ccccc43)[C@@H]2C)cc1	1.5 (inactive)	0.44	7.73 (inactive)	1.66 (inactive)	2.12 (inactive)	1.02 (inactive)	0.287	1.52 (inactive)	1.03 (inactive)	2.69
C=C(CCCC)/C(=C/C[C@@H](OC(C)=O)c1ccc(CO)o1)c1cnc2ccccc2c1	0.105 (inactive)	0.0077	9.2 (active)	1.25 (inactive)	2.11 (inactive)	0.406 (inactive)	0.509	-0.383 (inactive)	-0.837 (inactive)	-0.426
COCCOC(=O)N1C(=O)[C@@]2(c3cc(C#CCC(C(=O)OC)C(=O)OC)ccc31)[C@H](c1ccc(O)cc1)N1[C@H](c3ccccc3)[C@H](c3ccccc3)OC(=O)[C@H]1[C@@H]2C(=O)Nc1nc2ccccc2s1	0.306 (inactive)	0.251	2.75 (inactive)	0.666 (inactive)	0.34 (inactive)	0.802 (inactive)	-0.286	1.1 (inactive)	-1.09 (inactive)	0.698
[N-]=[N+]=NCc1ccccc1[C@@H]1OC(c2ccc(OCCCO)cc2)=N[C@]1(Cc1ccccc1N=[N+]=[N-])C(=O)O	0.0786 (inactive)	0.865	22.9 (active)	6.73 (inactive)	3.2 (inactive)	0.982 (inactive)	0.0708	-1.51 (inactive)	-0.241 (inactive)	0.58
C=C(COC)/C(=C/C[C@@H](OC(C)=O)c1ccccc1OCCO)c1cnc2ccccc2c1	-0.146 (inactive)	0.267	28.1 (active)	14.2 (active)	1.56 (inactive)	1.71 (inactive)	0.413	-1.22 (inactive)	-1.04 (inactive)	-0.792
CN1C(=O)C2C(C3CC3)C=C3CN(Cc4cccc(Cl)c4)[C@@H]([C@@H](O)Cc4ccccc4)C3C2C1=O (stereo not given in full)	1.14 (inactive)	0.2	8.18 (active)	1.25 (inactive)	1.57 (inactive)	0.918 (inactive)	0.775	-0.38 (inactive)	0.0765 (inactive)	0.168
COc1ccc(CCNC(=O)[C@@H]2c3ccccc3C(=O)N(Cc3ccccc3OC)[C@H]2c2ccc(CO)cc2)cc1	-0.499 (inactive)	-0.0303	3.02 (inactive)	0.0323 (inactive)	0.709 (inactive)	-0.0383 (inactive)	-0.0817	-1.31 (inactive)	-0.213 (inactive)	-2.09
COc1ccc(C(O)C2C=CC3C(=O)NC(=O)C3N2Nc2ccc(Cl)cc2Cl)c2ccccc12 (stereo not given)	-0.866 (inactive)	0.379	2.37 (inactive)	1.44 (inactive)	-0.46 (inactive)	1.78 (inactive)	-0.101	-0.0689 (inactive)	-5.63 (inactive)	-1.58
CC(C)=CCCC(C)=CC(O)C1C=CC2C(=O)NC(=O)C2N1Nc1ccc(Cl)cc1Cl (stereo not given)	-2.85 (inactive)	0.544	7.58 (inactive)	1.61 (inactive)	-0.519 (inactive)	1.39 (inactive)	-0.498	-1.84 (inactive)	-5.04 (inactive)	-1.53
O=C(O)[C@H](Cc1ccccc1)n1cc(C2(O)CCCCC2)nn1	-0.976 (inactive)	0.592	0.0438 (inactive)	-0.879 (inactive)	-0.472 (inactive)	-0.281 (inactive)	0.347	1.01 (inactive)	0.715 (inactive)	0.31
CC(C)C(CO)N1C(=O)[C@@H]2C3C(=O)OCCC/C=C\[C@H]3OC23C=CCN(Cc2ccccc2)C(=O)[C@@H]13 (stereo not given in full)	0.83 (inactive)	-0.0035	1.12 (inactive)	0.405 (inactive)	1.12 (inactive)	0.503 (inactive)	0.186	1.25 (inactive)	0.838 (inactive)	2.26
CC(C)C[C@H]1NC(=O)C([C@@H](C)OCc2ccccc2)NC(=O)[C@@]23C(=O)N[C@@H](Cc4ccccc4)C2[C@H](C)[C@@]2(C)O[C@H]2C3/C=C/C/C=C\CNC1=O (stereo not given in full)	-0.629 (inactive)	0.0361	1.44 (inactive)	-0.387 (inactive)	-0.0195 (inactive)	0.0591 (inactive)	0.298	0.569 (inactive)	0.742 (inactive)	-2.51
CCOC(=O)C1=CCC(c2cc3ccccc3[nH]2)N(CCN2CC(C(=O)OCC)=CCC2c2cc3ccccc3[nH]2)C1 (stereo not given)	-0.889 (inactive)	0.379	4.01 (inactive)	1.41 (inactive)	2.42 (inactive)	1.03 (inactive)	1.56	-0.756 (inactive)	-0.315 (inactive)	-0.307
O=C1C2C=CC(C(O)c3c(F)cccc3Cl)N(Nc3ccc([N+](=O)[O-])cc3)C2C(=O)N1c1ccccc1 (stereo not given)	-0.262 (inactive)	0.218	30 (active)	21 (active)	2.34 (inactive)	1.76 (inactive)	-0.24	-1.5 (inactive)	-2.29 (inactive)	-1.9
C=CC1c2cc(O)c(OC)cc2CCN1C (stereo not given)	-0.664 (inactive)	-0.101	0.994 (inactive)	-0.152 (inactive)	-0.969 (inactive)	-0.214 (inactive)	-0.466	-4.27 (inactive)	-2.63 (inactive)	-3.08
C=CC[C@@]1(C(=O)OC)N=C(c2ccc(OCCCO)cc2)O[C@@H]1c1ccccc1N=[N+]=[N-]	0.0465 (inactive)	0.398	30.6 (active)	27.4 (active)	4.11 (inactive)	5.12 (inactive)	0.581	-0.471 (inactive)	1.43 (inactive)	-0.0237
CCC(CC)C(O)C1C=CC2C(=O)N(c3ccccc3)C(=O)C2N1Nc1ccccc1F (stereo not given)	-0.372 (inactive)	0.0315	0.834 (inactive)	0.412 (inactive)	0.164 (inactive)	0.584 (inactive)	-0.364	0.223 (inactive)	-0.0786 (inactive)	-0.39
C=C(COC)/C(=C/C[C@H](OC(C)=O)c1ccccc1OCCO)c1cc(C(=O)OC)ccc1OC	0.311 (inactive)	-0.145	8.11 (active)	1.02 (inactive)	0.454 (inactive)	-0.897 (inactive)	1.52	-0.688 (inactive)	0.0021 (inactive)	-1.97
C=CC[C@]1(C(=O)NCC(O)CO)COC(c2ccc(OCCCO)cc2)=N1 (stereo not given in full)	-0.353 (inactive)	0.174	3.8 (inactive)	0.203 (inactive)	0.99 (inactive)	0.545 (inactive)	0.18	-0.261 (inactive)	0.914 (inactive)	0.462
O=C(NCC(O)CO)C1N=C(c2ccc(OCCCO)cc2)N(c2ccccc2)O1 (stereo not given)	-0.0446 (inactive)	-0.316	13.5 (active)	1.49 (inactive)	0.257 (inactive)	0.594 (inactive)	0.0265	-1.68 (inactive)	-1.05 (inactive)	-0.583
